The list is not random: actives were taken first. Their share in the collection is about 2.1%.
Rce1 inh: inhibitors of yeast Ras-converting enzyme; Q03530; yeast membranes, quenched prenylated peptide cleavage fluorescence; calls only; 290,000 tested, 0.27% active; AID 2563;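 active = fall in fluorescence gain of 50% or more versus controls, with final raw signal at or below 3038400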
PLC-beta3 inh: PLC-beta3 (human) inhibition, primary screen; Purified PLC-beta3, fluorogenic substrate, fluorescence; inhibition, % at 12.2 µM; 370,000 tested, 0.18% active; in the data active = inhibition above about 11%
ADAM17 inh: ADAM17 inhibition, QFRET primary screen; P78536; recombinant ADAM17, EDANS/DABCYL FRET peptide cleavage; inhibition, % at 6.95 µM; 370,000 tested, 0.83% active;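 active = inhibition above the mean of compounds lying between control limits plus 3 SD, set per campaign, cut at about 8.5% in these data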
ADAM10 inh: inhibits human ADAM10; inhibition, % at 7 µM; O14672; recombinant ADAM10, EDANS/DABCYL FRET peptide cleavage, 3 h; 370,000 tested, 0.62% active;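 active = inhibition above a per-campaign cutoff equal to the mean of compounds falling between control-based bounds plus 3 SD, cut at about 20% in these data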
Target sequence (O14672 214-748 limits assumed): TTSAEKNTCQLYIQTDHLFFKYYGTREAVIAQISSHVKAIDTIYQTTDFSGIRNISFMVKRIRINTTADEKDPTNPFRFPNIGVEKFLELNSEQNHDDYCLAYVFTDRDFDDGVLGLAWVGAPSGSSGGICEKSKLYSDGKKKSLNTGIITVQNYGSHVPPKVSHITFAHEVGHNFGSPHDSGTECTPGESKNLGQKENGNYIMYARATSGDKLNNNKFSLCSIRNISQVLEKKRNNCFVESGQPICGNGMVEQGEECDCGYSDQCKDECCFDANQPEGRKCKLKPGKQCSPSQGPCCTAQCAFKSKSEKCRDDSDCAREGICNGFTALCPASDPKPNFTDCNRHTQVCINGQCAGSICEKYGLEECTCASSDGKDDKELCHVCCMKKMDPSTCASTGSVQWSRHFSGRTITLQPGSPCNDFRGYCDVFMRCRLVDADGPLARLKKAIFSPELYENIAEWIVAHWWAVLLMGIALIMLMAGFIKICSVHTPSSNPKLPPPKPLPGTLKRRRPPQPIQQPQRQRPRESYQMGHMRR
PLCg1 inh: PLC-gamma1 (human) inhibition, primary screen; P19174; purified PLC-gamma1, fluorogenic substrate, fluorescence; inhibition, % at 12.2 µM; 370,000 tested, 0.84% active; AID 720700; in the data active = inhibition above about 9.5%
ADAM10 confirm: human ADAM10 inhibition, confirmation | inhibition, % at 6.95 µM | 2,100 tested, 1% active | shares compounds with ADAM10 inh | ADAM10 QFRET peptide cleavage, EDANS fluorescence | AID 743208;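 active = inhibition above about 20% chosen separately for each screening run, limit read from the data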
ADAM17 counter: ADAM17 inhibition, counter-screen for ADAM10 exosite hits | ADAM17 QFRET peptide cleavage, EDANS fluorescence | 2,100 tested, 0.5% active | shares compounds with ADAM10 inh | AID 743214 | inhibition, % at 6.95 µM;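 active = mean triplicate inhibition above the solvent-only control wells' mean plus 3 SD, cut at about 12% in these data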
Numbers stand for hits; - = inactive; . = no result shown.

SMILES	Rce1 inh	PLC-beta3 inh	ADAM17 inh	ADAM10 inh	PLCg1 inh	ADAM10 confirm	ADAM17 counter
Oc1ccccc1-c1cc(-c2cccc(F)c2)n[nH]1	-	-	-	21	-	-	-
Cc1ccc(/C=N/NC(=O)C[n+]2ccccc2)o1	-	-	-	-	-	.	.
COC(=O)[C@H](Cc1ccccc1)NC(=O)CC[C@H]1O[C@@H](n2ccc(=O)[nH]c2=O)[C@H](O)[C@@H]1O	.	-	-	-	-	.	.
O=C(N[C@H](Cc1ccccc1)C(=O)N1CCN(CC(=O)N2CCCC2)CC1)[C@H]1O[C@@H](n2ccc(=O)[nH]c2=O)[C@H](O)[C@@H]1O	.	-	-	-	-	.	.
CC(C)(C)S(=O)N1Cc2cc(C(=O)N[C@@H]3CCN(Cc4ccccc4)C3)nc(-c3cccc(-c4cc5ccccc5o4)c3)c2[C@@H]1CCO (some centres not stated)	.	-	-	20	-	-	-
CC(CC(=O)N1CCc2ccccc21)n1cccn1 (configuration not stated)	-	-	-	-	-	.	.
CCCc1ccc(Oc2cn[nH]c2-c2ccc(O)cc2O)cc1	-	-	-	22	-	-	-
Cc1ccc2oc(=O)c(/C=C(\O)c3ccco3)nc2c1	-	-	-	21	-	-	-
CC1CCN(CCCNC(=O)c2ccc3c(Cl)c4c(nc3c2)CCCC4)CC1	-	-	-	-	-	.	.
COc1ccccc1-c1nnc(Sc2nc([N+](=O)[O-])nn2C)o1	-	-	-	-	-	.	.
COc1cccc(S(=O)(=O)Nc2ccc(C(O)(C(F)(F)F)C(F)(F)F)cc2)c1	.	-	-	20.3	-	-	-
Cc1sc2ncnc(N3CCC(C(=O)NNC(=O)COc4ccccc4Cl)CC3)c2c1C	-	-	-	26	-	-	-
Cc1ccc(S(=O)(=O)N2[C@@H](c3ccc(Cl)cc3)C(C(=O)O)=CC[C@H]2c2ccc(C(C)C)cc2)cc1	.	-	-	21	-	-	-
O=C(NC1CCCc2ccccc21)c1cccc(F)c1 (configuration not stated)	.	-	-	-	-	.	.
CCOC(=O)c1cc(-c2ccccc2C)n(CC2CC(c3ccc(OC)cc3)=NO2)n1 (configuration not stated)	.	-	-	22.8	-	-	-
COC(=O)[C@]12C[C@H](CC(=O)NCCCCc3ccccc3)C(=O)N(Cc3ccc4c(c3)OCO4)C1=C[C@H](C(C)C)O[C@@H]2C1CC1	.	-	-	21	-	-	-
COc1cc(Sc2ccc(C)cc2)c(OC)cc1N	-	-	-	29.7	-	-	-
C=Cc1cnc([N+](=O)[O-])n1C	.	-	-	-	-	.	.
NC(=O)[C@H]1CC2(CC(c3cccc(NC(=O)CC(c4ccccc4)c4ccccc4)c3)=NO2)CN1C(=O)c1ccccc1C(=O)c1ccccc1 (some centres not stated)	-	-	-	20	-	-	-
O=c1[nH]c2cc(C(F)(F)F)ccc2n1-c1cc(C(F)(F)F)ccc1O	.	-	-	20	-	-	-
CSc1ccccc1NC(=O)CN(c1cc(C)cc(C)c1)S(C)(=O)=O	-	-	-	-	-	.	.
O=[N+]([O-])c1cc(Br)ccc1NS(=O)(=O)c1ccccc1	.	-	-	-	-	.	.
CCOC(=O)N1CCN(CCC(=O)Nc2ccc(OC)cc2)CC1	-	-	-	71	-	-	-
Cc1ccc(C)c(OCc2cc(C(=O)NC(c3ccccn3)C(F)(F)F)no2)c1 (configuration not stated)	-	-	-	21	-	-	-
Cc1cc(SCC(=O)N/N=C/c2ccc(O)c(O)c2)c(C)cc1Br	-	-	-	29.4	-	-	-
SMILES	Rce1 inh	PLC-beta3 inh	ADAM17 inh	ADAM10 inh	PLCg1 inh	ADAM10 confirm	ADAM17 counter
Cc1ccc(S(=O)(=O)NC2c3cccc4cccc(c34)C2Sc2nc(C)cc(C)n2)cc1 (configuration not stated)	-	-	-	20	-	-	-
OC(CSc1c(Cl)cccc1Cl)CN1CCN(c2ccc(F)cc2)CC1 (configuration not stated)	.	-	11.4	20.9	15.4	-	-
C#CCN(C[C@@H]1[C@@H](OC(=O)Nc2cccs2)[C@@H](OC(=O)Nc2cccs2)C[C@H](C(=O)OC)[C@@H]1C(=O)OC)S(=O)(=O)c1ccc(C)cc1	.	-	-	-	-	.	.
C/C(=N\N=C(/N)SC1CC(=O)N(c2cccc(Cl)c2)C1=O)c1cccs1 (configuration not stated)	-	-	-	27	-	-	-
CC(C)C[C@H](NC(=O)c1ccc(Cl)cc1Cl)C(=O)N1CCC[C@H]1C(=O)NCc1ccccc1	.	-	-	-	-	.	.
C=CCOC(=O)N1CCC(NS(=O)(=O)c2ccc3c(c2)CCN3C(C)=O)CC1	.	-	-	-	-	.	.
C=C(C)COc1ccc(-c2[nH]ncc2Oc2cccc(OC)c2)c(O)c1	-	-	-	27	-	-	-
O=S(=O)(Nc1cccc2cccnc12)c1ccc(S(=O)(=O)N2CCCC2)cc1	-	-	-	22	-	-	-
CCc1nc2ccccc2c(C(=O)OCC(=O)Nc2cccc(S(=O)(=O)N3CCOCC3)c2)c1C	-	-	-	22	-	-	-
COc1cc(NC(=O)CSc2nc(C)cc(=O)[nH]2)cc(OC)c1	.	-	-	-	-	.	.
CN1C(=O)Cc2cc(S(=O)(=O)N3CCN(c4cccc(Cl)c4)CC3)ccc21	-	-	-	-	-	.	.
COc1ccc(S(=O)(=O)N(C)C[C@H]2Oc3ccc(NC(=O)Nc4c(C)noc4C)cc3C(=O)N([C@H](C)CO)C[C@@H]2C)cc1	.	-	-	-	-	.	.
Cc1nc(-c2cccc(NS(=O)(=O)c3ccc4ccccc4c3)c2)cs1	-	-	-	25.9	-	-	-
CCOc1ccc(S(=O)(=O)N2CCCC(C(=O)NCc3ccncc3)C2)cc1 (configuration not stated)	-	-	-	-	-	.	.
Cc1ccc(CNC(=O)c2cnc(-c3ccccn3)nc2C(F)(F)F)cc1	-	-	-	-	-	.	.
CSC[C@H]1CN(c2ccc(Br)cc2)C(=O)[C@@H]1CC(=O)Nc1ccccc1	.	-	-	-	-	.	.
O=C(O)c1nn(CCOc2cccc(Cl)c2)c(=O)c2ccccc12	-	-	-	-	-	.	.
Cc1ccc(NS(=O)(=O)c2csc(C(N)=O)c2)cc1C	-	-	-	-	-	.	.
Cc1cccc(C)c1OC(=O)CCN1C(=O)C2C3C=CC(C4CC34)C2C1=O (configuration not stated)	-	-	-	-	-	.	.
CCCNC(=O)c1cc(C2CCCCN2S(=O)(=O)c2ccccc2)on1 (configuration not stated)	.	-	-	83.8	-	-	-
CN(Cc1ccccc1C(F)(F)F)C(=O)C1CCC(=O)N(CC2CCCCC2)C1 (configuration not stated)	.	-	-	-	-	.	.
